Compound activity as filed in PubChem BioAssay.
VP16 counter: Gal4-VP16 reporter inhibition counter-screen; Drosophila S2 Gal4-VP16 UAS-luciferase, luminescence, 20 h; Potency, µM (titrated, usually from 53.6 µM), for inactives: at the highest dose activity, negative = inhibition, actives largely listed as inhibitors; 310,000 tested, 3.5% active;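 also: Gal4-VP16 expression switched on by copper sulfate through the metallothionein promoter; nearly all actives have a fitted effect of over 50% in size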
RORgamma inh: blocks mouse ROR gamma transcriptional activity | Drosophila S2 Gal4-RORgamma UAS-luciferase reporter, 20 h | Potency, µM (doses to about 53.6 µM), for inactives: at the highest dose activity change, negative = inhibition, most hits filed as inhibitors | 310,000 tested, 5.4% active | AID 2551; also: nearly all actives have a fitted effect of over 60% in size
Target sequence (P51450 whole entry, looked up, the tested form may be a part): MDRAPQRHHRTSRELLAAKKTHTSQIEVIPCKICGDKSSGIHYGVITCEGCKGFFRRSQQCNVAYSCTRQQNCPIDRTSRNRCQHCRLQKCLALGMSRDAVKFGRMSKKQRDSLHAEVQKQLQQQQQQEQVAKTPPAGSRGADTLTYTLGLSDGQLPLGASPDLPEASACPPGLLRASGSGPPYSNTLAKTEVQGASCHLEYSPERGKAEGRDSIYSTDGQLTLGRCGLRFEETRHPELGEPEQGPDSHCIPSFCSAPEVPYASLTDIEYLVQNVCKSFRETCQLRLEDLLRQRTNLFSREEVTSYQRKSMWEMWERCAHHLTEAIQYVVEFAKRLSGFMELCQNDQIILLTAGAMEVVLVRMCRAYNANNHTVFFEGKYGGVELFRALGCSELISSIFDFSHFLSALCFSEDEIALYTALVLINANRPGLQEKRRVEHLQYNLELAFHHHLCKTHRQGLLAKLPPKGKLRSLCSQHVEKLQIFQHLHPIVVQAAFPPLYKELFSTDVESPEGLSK
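Stable Schneider cell line, Gal4 DNA-binding domain fused to ROR gamma, UAS-luciferase. Cmpd 1 hr RT → CuSO4 700 uM final → 20 hr RT → luciferase reagent 10 min → luminescence.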
KinaseGlo FLuc: counter-screen: inhibitors of Kinase-Glo firefly luciferase; Potency, µM (series often up to 38.3 µM), for the others: top-dose activity change, negative = inhibition, actives largely listed as inhibitors; Kinase-Glo luciferase, ATP luminescence, 8 min; AID 1379; 200,000 tested, 0.28% active; also: nearly all actives have a fitted effect of over 60% in size
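Inhibition of Kinase-Glo luciferase light generation was assessed at 10 uM ATP in pH 7.2 imidazole buffer, with luminescence measured after eight minutes at ambient temperature.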
Numbers without * were called inactive; [ ] = dose if it differs, or a comment. Only some compounds are listed: those with a hit (about 6.2% of all), similar ones and a draw of the others. Calls follow the shape of the dose curve; as a rule, active = well fitted curve in the direction sought with a large enough effect; inconclusive = small, poorly fitted or top-dose-only effect, or another doubt; inactive = no such curve, though single readings can be large; an effect the other way counts as inactive or inconclusive. % is scaled to controls: 0 for no effect and ±100 for the full control effect; potency is read from the fitted curve at half-maximal effect.

`Cc1ccccc1N(CC(=O)N1CCCCCC1)S(C)(=O)=O` gave VP16 counter 4.1% and RORgamma inh 5.2%.
For O=S(=O)(c1ccccc1)N1CCC[C@@]2(CCN(Cc3cc(C(F)(F)F)cc(C(F)(F)F)c3)C2)C1 the results were VP16 counter -4.3%, RORgamma inh 11.2% and KinaseGlo FLuc -3.9%.
Screening COc1cc(C2c3[nH]c4ccccc4c3C[C@H]3C(=O)N(C4CC4)CC(=O)N23)ccc1OC(C)C (some centres not stated) returned VP16 counter -3.3% and RORgamma inh 37.9%.
`CC(=O)N1CCC(=NNC(=O)c2cc3ccccc3cc2O)CC1` gave VP16 counter -9.6% and RORgamma inh 10µM*.
For C/C(=N\NC(=O)Nc1ccccc1)c1ccccc1 the results were VP16 counter 3.9% and RORgamma inh inconclusive.
For CC(C=O)Cc1ccc(C(C)(C)C)cc1 (configuration not stated) the results were VP16 counter -1.2% and RORgamma inh 25.2%.
O=C(CSc1nccn1-c1ncc(C(F)(F)F)cc1Cl)c1ccc(Cl)cc1 was read as VP16 counter inconclusive, RORgamma inh 15.8µM* and KinaseGlo FLuc 0.3%.
`Cc1c(NC(=O)c2ccc(N(Cc3ccccc3)S(C)(=O)=O)cc2)c(=O)n(-c2ccccc2)n1C` gave VP16 counter 3.5%, RORgamma inh 2.5% and KinaseGlo FLuc -5.7%.
Screening CCn1c(-c2ccc(Cl)cc2)n[nH]c1=S returned VP16 counter 12.6µM*, RORgamma inh 10µM* and KinaseGlo FLuc -3.2%.
Screening Cc1ccc(NC(=S)N/C(=N/S(=O)(=O)c2ccccc2)c2ccccc2)cc1 returned VP16 counter 12.6µM*, RORgamma inh inconclusive and KinaseGlo FLuc -2.9%.
Screening O=C(CCCCCNc1nc(=S)[nH]c2ccccc12)N1CCN(c2ccccn2)CC1 returned VP16 counter inconclusive, RORgamma inh 10µM* and KinaseGlo FLuc -0.2%.
CC(Cc1ccsc1)NC(=O)CCc1nnc(COc2ccccc2)o1 (configuration not stated) was read as VP16 counter 6.0%, RORgamma inh 8.3% and KinaseGlo FLuc -2.3%.
For O=C(Cn1c(=S)[nH]c2ncccc2c1=O)NCCc1ccccc1 the results were VP16 counter 3.0%, RORgamma inh -15.3% and KinaseGlo FLuc 2.8%.
`COc1ncnc2c1NC1=C(S2)C(=NCCC(=O)O)CC(C)(C)C1` gave VP16 counter 17.8µM* and RORgamma inh inconclusive.
For CC(=O)c1c(C)oc2ccc(NS(=O)(=O)c3ccc(O)c(C(=O)O)c3)cc12 the results were VP16 counter -1.2%, RORgamma inh 19.6% and KinaseGlo FLuc 0.0%.
COc1cc(NC(=O)CN(C)S(=O)(=O)c2ccc3c(c2)CC(C)N3C(C)=O)cc(OC)c1 (configuration not stated) was read as VP16 counter 6.4% and RORgamma inh 32.6%.
CCc1ccc(/C=C2/SC(=S)N(CCC(=O)NCCCN3CCOCC3)C2=O)cc1 was read as VP16 counter 5.8% and RORgamma inh 16.0%.
Screening Cn1ccnc1Sc1cc(NCCCO)c([N+](=O)[O-])c2nonc12 returned VP16 counter 11.2µM*, RORgamma inh 1.26µM* and KinaseGlo FLuc 1.4%.
Screening N/C(=N/OC(=O)c1ccccc1F)c1nonc1N returned VP16 counter 22.9%, RORgamma inh -7.2% and KinaseGlo FLuc 11.2µM*.
COc1c(Cl)ccc(Cl)c1C(=O)NC(=O)N1CCOCC1 was read as VP16 counter 3.9%, RORgamma inh -12.5% and KinaseGlo FLuc -2.0%.
Screening S=C(Nc1ccccc1)Nc1ccc(Cl)cc1Cl returned VP16 counter -12.0%[0.365 µM], RORgamma inh inconclusive and KinaseGlo FLuc 1.2%.
Screening CCC1(C)Cc2c(sc3nc(NN)n(C)c(=O)c23)CO1 (configuration not stated) returned VP16 counter 14.1µM*, RORgamma inh -10.2% and KinaseGlo FLuc -3.7%.
Screening Cc1cc(C)nc(NC(=O)NC(=O)c2ccccc2)n1 returned VP16 counter -1.1% and RORgamma inh -31.2%.
For O=C(N/N=C/c1c(Cl)cccc1Cl)c1n[nH]c2c1CCCC2 the results were VP16 counter -1.0%, RORgamma inh -9.1% and KinaseGlo FLuc 8.91µM*.
CCO[P@]1(=O)OC[C@@H]2O[C@H](n3cnc4c(N)ncnc43)[C@H](O)[C@@H]2O1 was read as KinaseGlo FLuc -2.9%[7.66 µM].
For Cc1ccc(N(CC(O)COCc2ccco2)S(=O)(=O)c2ccc(C)cc2)cc1 (configuration not stated) the results were VP16 counter -0.1%, RORgamma inh 16.4% and KinaseGlo FLuc -4.1%.
`O=C(NCc1ccncc1)C(=O)N/N=C/c1ccc(OCc2ccccc2)cc1` gave VP16 counter -10.1%, RORgamma inh 5.9% and KinaseGlo FLuc 0.0%.
N=c1ccn(Cc2cccc(F)c2)cc1 was read as VP16 counter 10µM* and RORgamma inh inconclusive.
For Cn1cc(C(=O)c2ccccc2C(=O)O)cc1C(=O)C(Cl)(Cl)Cl the results were VP16 counter 1.8% and RORgamma inh 3.4%.
`CCO[C@H]1OC(C(=O)Nc2ccccc2)=C[C@@H](c2cn(C(C)=O)c3ccccc23)[C@@H]1CCCO` gave VP16 counter 7.5% and RORgamma inh 33.6%.
Screening O=C(COC(=O)C1CCN(S(=O)(=O)c2ccc3c(c2)OCCO3)CC1)Nc1ccc(C(F)(F)F)cc1 returned VP16 counter -1.9%, RORgamma inh -16.3% and KinaseGlo FLuc 2.5%.
For CC(C)Oc1ccc(C2CC(=O)N(c3cccc(Br)c3)C2=O)cc1 (configuration not stated) the results were VP16 counter -15.7% and RORgamma inh inconclusive.
CC(=O)c1c(Cl)nc2cccc3c2c1-c1ccccc1C3=O was read as VP16 counter -16.6% and RORgamma inh -6.9%.
O=C(N/N=C/C(Br)=C\c1ccccc1)c1ccc2nc[nH]c2c1 was read as VP16 counter 7.94µM*, RORgamma inh 14.1µM* and KinaseGlo FLuc 0.1%.
`COc1ccc(OC)c2c1cc(C(=O)N[C@H](C(=O)N1CCC[C@H]1C(=O)O)C(C)C)n2C` gave VP16 counter -4.2% and RORgamma inh -5.4%.
For CCOC(=O)c1cnc(/N=C/N(C)C)s1 the results were VP16 counter 9.1%, RORgamma inh 10.6% and KinaseGlo FLuc 3.2%.
For CCOc1ccc(NC(=O)Nc2cc(OCC(F)(F)F)cc(OCC(F)(F)F)c2)cc1 the results were VP16 counter -25.8%, RORgamma inh inconclusive and KinaseGlo FLuc 1.1%.
Screening COc1cc(OC)c(C(=O)NNC(=S)NC2CCCCC2)cc1OC returned VP16 counter -10.8%, RORgamma inh inconclusive and KinaseGlo FLuc 2.2%.
Screening CCCN(CCC)CC(O)CN(c1ccccc1)S(=O)(=O)c1ccc(C)cc1 (configuration not stated) returned VP16 counter -1.1%, RORgamma inh -3.7% and KinaseGlo FLuc 0.7%.
